According to PubChem BioAssay AID1662 (Broad Institute, 2009):
In all, about 300,000 compounds went through this assay and about 4,000 (1.3%) were called active. This is one part of a sample in which actives are shown more often than they occur.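 The calls were made as follows: active = mean replicate score, as percent of positive control median, at least 50; inconclusive = mean below 50 but one replicate at or above 50; inactive = mean and every replicate below 50.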

Assay: S. pyogenes SKKanGAS growth inhibitors in kanamycin, primary screen, streptokinase expression inhibitor project, SKKanGAS strain, BacTiter-Glo luminescence (AID 1662);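 also: strain carries kanamycin resistance gene driven by streptokinase promoter and grows in 40 µg/ml kanamycin; loss of luminescence reflects streptokinase promoter inhibition or plain growth inhibition; 0% = median of DMSO wells and 100% = positive control at its reference dose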
Conditions: 6 h, at 7.5 µM, stronger effect = higher value

Compound	inhibition
O=C(/C=C/c1cccc([N+](=O)[O-])c1)N1CCN(Cc2ccccc2)CC1	2.48% (inactive)
Cc1ccc(S(=O)(=O)Nc2nc(C)cc(N/N=C/c3ccc(O)cc3)n2)cc1	-2.8% (inactive)
Cc1cc(N2C(=O)C(=O)/C(=C(/O)c3ccccc3)C2c2cccc(Br)c2)no1 (stereo not drawn)	16.7% (inactive)
Cc1ccccc1NC(=O)C1CCCN(C(=O)NCc2ccccc2)C1 (stereo not drawn)	-1.35% (inactive)
O=c1[nH][nH]c(C(F)(F)F)c1C=NCc1ccccc1Cl	-1.93% (inactive)
COc1c(N2CCN(C(=S)Nc3ccccc3F)C(C)C2)c(F)cc2c(=O)c(C(=O)O)cn(C3CC3)c12 (stereo not drawn)	104% (active)
COCCNC(=S)N(CCc1c(C)[nH]c2ccc(C)cc12)Cc1cccnc1	8.58% (inactive)
Clc1c(OCCCn2ccnc2)ccc2ccccc12	5.1% (inactive)
COC(CNC(=O)c1ccc2c(c1)ncn2-c1cc(C)cc(C)c1)OC	0.722% (inactive)
COc1cccc(/C(C)=N/Nc2ncc(Cl)cc2Cl)c1	-4.25% (inactive)
Oc1ccccc1C=NC1CCCCC1N=Cc1ccccc1O (stereo not drawn)	-8.77% (inactive)
O=c1c([N+](=O)[O-])cc(C(F)(F)F)cn1Cc1cccc(Cl)c1	-8.03% (inactive)
O=C(OCc1ccc(Br)cc1)c1cccc(-c2nnc(-c3ccccc3)o2)c1	7.23% (inactive)
CSc1ccc(CNC(=O)c2ccc(NC(=O)C3=CSCCO3)cc2)cc1	-10.5% (inactive)
O=C(Nc1ccccc1)c1nnsc1S(=O)(=O)c1ccc(Cl)cc1	85.8% (active)
COc1ccc(NC(=O)Nc2cccc3cccnc23)cc1	-7.39% (inactive)
Cc1ccsc1C(=O)OCC(=O)c1cc2ccccc2o1	49.9% (active)
O=C(CSc1nc2ccccc2c(=O)[nH]1)Nc1nc(-c2ccc(Br)cc2)cs1	4.78% (inactive)
CC1=C2C(=O)OC(c3ccoc3)C2(C)CCC1 (stereo not drawn)	-13.7% (inactive)
Cc1cccc(OC(=O)c2sc3ncn(C)c(=O)c3c2C)c1	82.2% (active)

Compound	inhibition
Cc1c(CN2CCC(n3nccc3NC(=O)CCc3ccccc3)CC2)cnn1C	1.52% (inactive)
O=c1c(-c2ccccc2)coc2cc(O)ccc12	0.922% (inactive)
COc1ccc(OCC(=O)NCCS(=O)(=O)N2CCN(c3ccc(F)cc3)CC2)cc1	-2.54% (inactive)
O=C(O)C(c1ccccc1)N1C(=O)/C(=C\c2ccc(-c3cccc(Cl)c3)o2)SC1=S (stereo not drawn)	94% (active)
FC(F)Oc1ccccc1C1CC(c2ccc(Br)s2)Nc2ncnn21 (stereo not drawn)	59.5% (active)
CC(C)Cc1oc(C(=O)O)cc1CN	4.13% (inactive)
CCOC(=O)c1cnc(-n2nc(C)cc2C)nc1NNc1cc(C)nc(-c2ccccc2)n1	101% (active)
CC(=O)N1CCOc2ccc(S(=O)(=O)N3CCN(c4cccc(C(F)(F)F)c4)CC3)cc21	2.46% (inactive)
Cc1nn(-c2ccccc2)c2sc(C(=O)N(Cc3ccco3)C(C)C(=O)NC(C)(C)C)cc12 (stereo not drawn)	6.98% (inactive)
CC(=O)c1cccc(NC(=O)C2CCN(C(=O)c3ccccc3Cl)CC2)c1	-0.79% (inactive)
O=C(Nc1cccc(Cl)c1)c1cncn1-c1ccc(F)cc1	-0.257% (inactive)
CCC(=O)N1CCN(c2ccccc2NC(=O)COc2cccc(C)c2C)CC1	5.73% (inactive)
COC(=O)C1(C)NC(c2ccc(C)cc2)C2C(=O)N(c3ccc(F)cc3)C(=O)C21 (stereo not drawn)	0.707% (inactive)
c1ccc2c(c1)OCC(CNc1ncnc3nc[nH]c13)O2 (stereo not drawn)	0.403% (inactive)
COc1cc2c3c(c1)/C(=C1/SC(=S)NC1=O)C(=O)N3C(C)(C)C=C2C	61.3% (active)
O=[N+]([O-])c1ccc(N(CCO)Cc2ccccc2)c([N+](=O)[O-])c1	4.42% (inactive)
CCC(CC)c1nnc(NC(=O)C2CCN(C(=O)c3ccco3)CC2)s1	-3.32% (inactive)
COCC1CCN(C(=O)C2CCC(=O)N(CC3CCCCC3)C2)CC1 (stereo not drawn)	-1.21% (inactive)
O=C(CN1CCSCC1)N/N=C/c1ccc(F)cc1F	-4.84% (inactive)
COc1cc(OC)c(/C=N/NC(=O)c2ccc([N+](=O)[O-])cc2)cc1Br	-10.8% (inactive)

Compound	inhibition
O=C(CSc1ccc(-c2ccc(Br)cc2)nn1)NCC1CCCO1 (stereo not drawn)	-6.3% (inactive)
CN(C)CCCN(C(=O)c1ccc(S(=O)(=O)N2CCCCCC2)cc1)c1nc2cc3c(cc2s1)OCCO3	-2.65% (inactive)
O=C(Cn1cnc2ccccc21)Nc1ccccc1-c1ccccc1	0.579% (inactive)
O=C(O)c1ccccc1CSc1nc2ccccc2s1	38.1% (inactive)
CCCCN(CC)C(=S)Nc1ccc2nc3n(c(=O)c2c1)CCCCC3	2.4% (inactive)
COc1ccccc1C(C)NC(=O)Cc1ccsc1 (stereo not drawn)	5.44% (inactive)
CC(=O)O[C@H]1CC[C@@]2(C)[C@@H](CC[C@@H]3[C@@H]2CC[C@]2(C)[C@@H](C(C)(C)O)C[C@@H]32)C1	29% (inactive)
COc1ccc(C(=O)NNC(=S)NC(=O)c2ccccc2[N+](=O)[O-])cc1	-1.63% (inactive)
CCOCCCNc1nc(-c2ccccc2)nc2ccccc12	-2.19% (inactive)
CC(=O)Nc1nc(N(C)C)nc(N(C)C)n1	2.59% (inactive)
CCOC(=O)c1ccc(NC(=O)c2nc[nH]c2C(=O)N[C@@H](CCCCNC(=O)OC(C)(C)C)C(=O)OC(C)(C)C)cc1	50.8% (active)
CCN1CCN(C(c2cccnc2)c2cc(Cl)c3cccnc3c2O)CC1 (stereo not drawn)	28.1% (inactive)
Cc1ccc(Oc2nc(-c3ccccn3)nc3ccccc23)cc1	76.2% (active)
COc1ccc(C2CC(c3cccs3)=NN2c2ccccc2)cc1 (stereo not drawn)	11.6% (inactive)
OC(CNCCc1ccc(Cl)cc1Cl)COc1ccccc1 (stereo not drawn)	8.35% (inactive)
CCc1noc(C)c1C(=O)Nc1nc2ccc(OC)cc2s1	-6.51% (inactive)
C=CCOc1cccc(C2C(C(=O)c3ccc(C)o3)=C(O)C(=O)N2c2nnc(C)s2)c1 (stereo not drawn)	7.43% (inactive)
N#C/C(=C(\O)C(F)(F)F)c1nnc2n1CCCCC2	7.62% (inactive)
